We go through 64 compounds from PubChem BioAssay AID1578 (Sanford-Burnham Center for Chemical Genomics, 2009).

The whole screen tested about 290,000 compounds, of which about 3,000 (1%) were called active. This excerpt belongs to a sample that is enriched for actives. Unmarked numbers belong to inactive results. Cut-off read from the data, not from the text of the source: active = inhibition mostly above about 36% (no sharp cut-off); inactive = mostly below about 34%.

The test can be described thus: inhibition of NOD1-driven NF-kB reporter – cell-based, luminescence, uHTS, primary screen (AID 1578).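 Note: HEK-293T reporter cells stimulated with the NOD1 agonist gamma-tri-DAP.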 The note with it: NOD1-driven NF-kB luciferase reporter cells, at 4 µM, stronger effect = higher value. A general note: A reporter such as luciferase makes a cellular process visible.
Regarding `CC(=O)NC1=C(NC2CCS(=O)(=O)C2)C(=O)c2ccccc2C1=O` (centres undefined), the inhibition is -32.3%.

As to `Cc1ccc(N(CCC#N)C(=O)CSc2ccc3c(c2)OCCO3)cc1`, the inhibition was 3.9%.

Consider `COc1ccc(CNc2cccc3[nH]c(C(F)(F)F)nc23)cc1OC`, for which the inhibition is -14.9%.

Take `Cc1ccccc1NC1=CC(=O)CC(C)(C)C1`: the inhibition was 1.1%.

Regarding `N#CCC(=O)NNC(=S)Nc1ccccc1C(F)(F)F`, the inhibition is 42.8% (active).

For `CCN(CC)S(=O)(=O)c1ccc(NS(=O)(=O)c2ccc3oc(=O)[nH]c3c2)cc1`, the inhibition is 22.1%.

As for `CC(C(=O)Nc1ccc2c(c1)OCO2)N(c1ccc(Cl)cc1)S(C)(=O)=O` (centres undefined), the inhibition is -9.6%.

On to `CCOc1ccc(OCc2cccc(C(=O)O)c2)cc1`, for which the inhibition was 97.5% (active).

Consider `COc1ccc(N(CC(=O)NCc2ccco2)C(=O)CNS(=O)(=O)c2ccc(Cl)cc2)cc1`, for which the inhibition is 4.6%.

Take `CCOCCCNc1ncnc2c1[nH]c1ccccc12`: the inhibition is 19.9%.

On to `CCOc1ccc(NC(=O)C2CCN(S(=O)(=O)c3ccc4c(c3)CC(C)N4C(C)=O)CC2)cc1` (centres undefined), for which the inhibition was -19.4%.

For `O=c1c(Cc2ccccc2)c(O)ccn1C1CCCCCCC1`, the inhibition was -38.2%.

For the compound `O=C(COc1ccccc1Cl)NNC(=O)c1cc(S(=O)(=O)N2CCOCC2)ccc1N1CCCC1`, the inhibition is -47.2%.

As to `Cc1c(C(=O)N2CCN(c3ccccc3F)CC2)oc2c1C(=O)CC(C)(C)C2`, the inhibition is 0%.

With `CCN1CCc2c(OCc3ccc(C)cc3)cccc2C1=O`, the inhibition is 2.6%.

`CCCS(=O)(=O)N1CCCC(C(=O)Oc2ccc(OC)cc2)C1` (centres undefined): the inhibition was -5.5%.

Turning to `Cc1ccc(C(=O)NS(=O)(=O)c2ccc(N=NN(C)C)cc2)cc1`, the inhibition is 46.6% (active).

In the case of `CC1(C)CC(=O)C2=C(C1)OC(N)=C(C#N)[C@@]21C(=O)N(CC(N)=O)c2ccccc21`, the inhibition was -14.4%.

In the case of `Cc1ccc(C)c(C(=O)CN2C(=O)c3ccccc3C2=O)c1`, the inhibition is 56.5% (active).

On to `Cc1oc(-c2ccccc2Cl)nc1CSCC(=O)O`, for which the inhibition is -4.9%.

Regarding `O=C(O)c1cccnc1SCC(=O)C12CC3CC(CC(C3)C1)C2`, the inhibition is -9.5%.

Take `COc1ccc(CNCCC(c2ccc(OC(C)C)cc2)c2ccccc2OC)cc1OC` (centres undefined): the inhibition was -0.9%.

As to `CNc1cc(C)nc(N2CCOCC2)n1`, the inhibition is -5.2%.

On to `O=C(CCN1C(=O)/C(=C/c2ccc3c(c2)OCO3)SC1=S)Nc1ccccc1`, for which the inhibition is -5.3%.

Take `Cc1ccc(-c2cn3cc(C)ccc3n2)cc1`: the inhibition was 92.4% (active).

In the case of `COC(=O)c1ccc(CSc2cc(C)c3cc(C)cc(C)c3n2)o1`, the inhibition was 48.3% (active).

As for `CN1CCN(CC(O)COCCOc2ccc(Br)cc2)CC1` (centres undefined), the inhibition is -26%.

With `O=[N+]([O-])c1cccc(-c2nc(-c3cccs3)c(-c3cccs3)[nH]2)c1`, the inhibition was 26.4%.

For the compound `CCCCCCCCSc1nnc(/N=C/N(C)C)s1`, the inhibition is -11.4%.

With `COC(=O)c1ccc(/C=N/NC(=O)c2ccc3nc[nH]c3c2)cc1`, the inhibition was -10.6%.

On to `CCOc1ccc(N=Nc2ccc(O)c3ncccc23)cc1`, for which the inhibition was 25.7%.

As to `Cc1cc(NC(=O)c2ccccc2F)n(-c2nc3ccccc3[nH]2)n1`, the inhibition was -8.4%.

On to `Oc1ccc(-c2cn3ccccc3n2)cc1`, for which the inhibition was -2%.

Turning to `CCOC(=O)CNC(c1ccccc1)c1cc(Br)ccc1NC(=O)CCN1CCOCC1` (centres undefined), the inhibition was 69.7% (active).

On to `Cc1ccc(-c2nn(C)c(=O)c3ccccc23)cc1CNC(=O)Cn1nc(-c2ccccc2)c2ccccc2c1=O`, for which the inhibition was 12.8%.

Consider `Cc1ccc(S(=O)(=O)Nc2ccccc2-c2ccccc2)cc1`, for which the inhibition is 18.4%.

Turning to `O=C(/C=C/c1cccc(C(F)(F)F)c1)Nc1cccc(C(F)(F)F)c1`, the inhibition was 75.5% (active).

As to `COc1cc(Br)c(CC(=O)O)cc1OC`, the inhibition is 4%.

Turning to `CC(C)c1ccc(NC2CCCN(C(=O)c3ccc(N4CCOCC4)cc3)C2)cc1` (centres undefined), the inhibition was -4%.

As for `N#C/C(=C\C=C\c1ccccc1)C(=O)NCc1cccnc1`, the inhibition is 68.7% (active).

Consider `N/C(=N\OC(=O)c1cc(Cl)ccc1Cl)c1ccccn1`, for which the inhibition is 9.6%.

Turning to `O=C(CN1CCCCC1)Nc1nnc(-c2ccccc2)s1`, the inhibition is 2.9%.

Consider `O=C1c2[nH]nc(-c3ccccc3O)c2C(c2ccc(F)cc2)N1Cc1ccco1` (centres undefined), for which the inhibition is 53.4% (active).

Consider `O=C(NNC(=O)c1ccccn1)c1cccc([N+](=O)[O-])c1`, for which the inhibition is -43.1%.

As to `Cc1nnc(SCC(=O)O)s1`, the inhibition was -10.4%.

As for `O=C(O)c1ccc(NC(=O)c2cccc(N3C(=O)C4C5CCC(C5)C4C3=O)c2)cc1` (centres undefined), the inhibition is -29.6%.

Turning to `COc1ccc(C(=O)NNC(=S)NC(=O)c2ccc(Br)o2)cc1OC`, the inhibition is 37.6% (active).

Take `COc1ccc(CNC(=O)C(c2cccs2)N(Cc2ccco2)C(=O)Cc2cccs2)cc1` (centres undefined): the inhibition is 23.3%.

With `COC(=O)CNC(=O)C(NC(=O)c1ccc(Cl)cc1)C(C)C` (centres undefined), the inhibition was 1.3%.

Regarding `CCCCOC(=O)C1C2C=C[C@]3(CN(C(C)c4ccc(OC)cc4)C(=O)[C@H]13)O2` (some centres undefined), the inhibition was 11.8%.

For the compound `O=C1NC(=S)S/C1=C/c1ccc(N2CCOCC2)o1`, the inhibition is 27.5%.

Regarding `Cc1cc(Cl)c(S(=O)(=O)N2CCCC2)cc1OCC(=O)NC1CCCCC1`, the inhibition is 28.5%.

Turning to `Cc1nc2cc(NS(=O)(=O)c3cccc4cccnc34)ccc2s1`, the inhibition is -11.7%.

On to `Cc1ccccc1Cn1c(C)nc2ccc([N+](=O)[O-])cc2c1=O`, for which the inhibition was -19.5%.

`CC1(C)OC(=O)CC1C(=O)NCc1ccccc1` (centres undefined): the inhibition was -18.4%.

On to `FC(F)(F)c1cnc(Sc2nnc(-c3cccs3)n2CC2CCCO2)c(Cl)c1` (centres undefined), for which the inhibition was -14.9%.

On to `COc1cccc(OCc2cc(C(=O)NCc3ccccn3)no2)c1`, for which the inhibition was -60.1%.

With `N#CCSc1n[nH]c2nc3c(c(=O)n12)C1(CCCCC1)Cc1ccccc1-3`, the inhibition was 48% (active).

As to `CC(=O)c1cccc(NC(=O)Cn2cnc(S(=O)(=O)N3CCOCC3)c2)c1`, the inhibition was -18.3%.

As for `Cc1ccc2nc(CNC(=O)C3CCC(=O)N(Cc4ccccc4F)C3)cn2c1` (centres undefined), the inhibition was -21.3%.

For `COC(=O)CC1=NN(c2nc3ccccc3s2)C(=O)/C1=C/N(C)C`, the inhibition was -19.7%.

In the case of `C#CCn1cc(/C=N/NC(=O)c2cc3ccccc3o2)c2ccccc21`, the inhibition is -7.9%.

For the compound `Cc1ccc(C)c(NC(=O)CSc2nnc([C@@H]3CCCN3C(=O)OC(C)(C)C)o2)c1`, the inhibition is 9.1%.

Turning to `O=C(NCc1ccccc1)c1ccco1`, the inhibition was -12.3%.

The inhibition is the change of the read-out against control, counted positive when it falls.
